Results published in PMC7862700, “An all-to-all approach to the identification of sequence-specific readers for epigenetic DNA modifications on cytosine”.

Columns and labels:
Assay in all cases: DAPPL (digital affinity profiling via proximity ligation, sequencing); 10 mM Tris-HCl pH 7.5, 50 mM NaCl, 1 mM DTT, 4% glycerol, room temperature, 30 min; GST-TFs on glutathione beads, 16-mer random dsDNA library, 0.1% formaldehyde crosslink after washing; high values mean tight binding
Conditions in all cases: protein: recombinant; tags: N-terminal GST; dsDNA, one strand shown
[1] = target: T1, ELK1 (Homo sapiens, UniProt P19419 1-428)
T1 sequence: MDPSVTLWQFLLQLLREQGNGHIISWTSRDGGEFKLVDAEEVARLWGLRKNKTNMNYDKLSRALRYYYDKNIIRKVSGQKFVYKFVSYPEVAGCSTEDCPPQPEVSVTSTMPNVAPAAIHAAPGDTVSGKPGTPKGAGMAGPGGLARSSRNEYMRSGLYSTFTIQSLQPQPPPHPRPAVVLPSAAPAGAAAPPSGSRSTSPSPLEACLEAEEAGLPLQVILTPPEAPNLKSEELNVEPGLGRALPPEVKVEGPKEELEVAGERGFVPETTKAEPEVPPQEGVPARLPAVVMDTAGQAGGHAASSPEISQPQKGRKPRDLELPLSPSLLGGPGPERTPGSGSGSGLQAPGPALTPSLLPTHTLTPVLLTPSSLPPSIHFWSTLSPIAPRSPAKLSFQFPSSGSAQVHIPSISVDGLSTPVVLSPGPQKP
How it was run: (§1)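 Yeast served to express human transcription factors as GST fusions, which were then captured on glutathione beads and labelled with DNA barcodes. Pooled with a tag-only sample, they were incubated with 200 nmole of a 16-mer random double-stranded DNA library for 30 min at room temperature in Tris/NaCl/DTT/glycerol buffer, washed, crosslinked with 0.1% formaldehyde, ligated by proximity, amplified by PCR and sequenced. Dividing each hexamer's read frequency for a factor by its frequency for the tag-only sample gives the binding signal.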

[2] = target: T2, GABPA (Homo sapiens, UniProt Q06546 1-454)
T2 sequence: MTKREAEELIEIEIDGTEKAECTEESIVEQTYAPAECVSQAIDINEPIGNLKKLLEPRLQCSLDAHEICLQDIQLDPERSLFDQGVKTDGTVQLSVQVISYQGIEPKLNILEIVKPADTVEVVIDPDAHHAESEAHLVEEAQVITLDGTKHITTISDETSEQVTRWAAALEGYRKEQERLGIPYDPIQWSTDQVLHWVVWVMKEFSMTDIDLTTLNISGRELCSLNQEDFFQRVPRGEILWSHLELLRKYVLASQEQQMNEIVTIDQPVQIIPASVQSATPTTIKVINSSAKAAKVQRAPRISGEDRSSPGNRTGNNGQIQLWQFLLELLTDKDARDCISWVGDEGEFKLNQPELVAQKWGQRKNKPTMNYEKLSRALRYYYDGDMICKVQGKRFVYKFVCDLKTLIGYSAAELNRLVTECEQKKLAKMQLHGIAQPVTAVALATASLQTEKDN
How it was run: as §1

[3] = target: T3, EHF (Homo sapiens, UniProt Q9NZC4 1-300)
T3 sequence: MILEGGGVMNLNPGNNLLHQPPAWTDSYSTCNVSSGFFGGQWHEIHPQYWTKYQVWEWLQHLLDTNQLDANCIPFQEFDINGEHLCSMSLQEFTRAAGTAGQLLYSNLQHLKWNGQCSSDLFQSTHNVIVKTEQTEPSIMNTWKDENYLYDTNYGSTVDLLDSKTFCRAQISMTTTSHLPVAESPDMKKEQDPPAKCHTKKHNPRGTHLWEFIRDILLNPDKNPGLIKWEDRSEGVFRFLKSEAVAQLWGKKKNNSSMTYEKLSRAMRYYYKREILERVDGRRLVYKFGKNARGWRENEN
How it was run: as §1

[4] = target: SPI1 (Homo sapiens, UniProt P17947 1-270)
How it was run: as §1

[5] = target: T4, ELK3 (Homo sapiens, UniProt P41970 1-407)
T4 sequence: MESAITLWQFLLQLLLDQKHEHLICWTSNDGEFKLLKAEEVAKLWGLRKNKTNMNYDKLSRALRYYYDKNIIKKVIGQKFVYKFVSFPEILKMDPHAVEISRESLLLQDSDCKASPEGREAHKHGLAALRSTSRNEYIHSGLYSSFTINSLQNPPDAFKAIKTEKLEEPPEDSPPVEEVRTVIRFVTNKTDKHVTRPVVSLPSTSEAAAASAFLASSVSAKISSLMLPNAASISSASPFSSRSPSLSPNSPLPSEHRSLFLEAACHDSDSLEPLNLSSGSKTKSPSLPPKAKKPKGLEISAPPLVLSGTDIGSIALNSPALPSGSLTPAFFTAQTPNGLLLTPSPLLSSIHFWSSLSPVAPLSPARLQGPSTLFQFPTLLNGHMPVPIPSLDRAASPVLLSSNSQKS
How it was run: as §1

[6] = target: T5, SPIC (Homo sapiens, UniProt Q8N5J4 1-248)
T5 sequence: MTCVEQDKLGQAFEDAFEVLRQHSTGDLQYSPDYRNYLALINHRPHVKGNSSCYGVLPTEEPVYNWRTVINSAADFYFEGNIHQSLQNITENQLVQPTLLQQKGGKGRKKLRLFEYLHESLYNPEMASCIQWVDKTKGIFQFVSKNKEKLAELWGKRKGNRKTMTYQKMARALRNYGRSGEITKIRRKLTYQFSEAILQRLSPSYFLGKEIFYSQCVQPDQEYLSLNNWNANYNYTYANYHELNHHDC
How it was run: as §1

[7] = target: T6, ELK4 (Homo sapiens, UniProt P28324-2 1-405)
T6 sequence: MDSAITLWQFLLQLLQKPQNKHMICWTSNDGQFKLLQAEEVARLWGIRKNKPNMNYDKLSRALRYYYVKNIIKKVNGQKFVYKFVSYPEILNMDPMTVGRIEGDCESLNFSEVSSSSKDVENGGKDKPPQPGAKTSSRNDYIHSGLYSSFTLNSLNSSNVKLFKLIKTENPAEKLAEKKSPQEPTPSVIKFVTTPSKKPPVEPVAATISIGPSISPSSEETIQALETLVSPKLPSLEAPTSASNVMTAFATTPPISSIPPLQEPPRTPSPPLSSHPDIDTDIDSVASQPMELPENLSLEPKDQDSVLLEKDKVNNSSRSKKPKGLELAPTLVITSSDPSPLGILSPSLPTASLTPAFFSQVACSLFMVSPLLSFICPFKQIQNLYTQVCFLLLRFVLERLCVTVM
How it was run: as §1

[8] = target: T7, ETV2 (Homo sapiens, UniProt O00321 1-342)
T7 sequence: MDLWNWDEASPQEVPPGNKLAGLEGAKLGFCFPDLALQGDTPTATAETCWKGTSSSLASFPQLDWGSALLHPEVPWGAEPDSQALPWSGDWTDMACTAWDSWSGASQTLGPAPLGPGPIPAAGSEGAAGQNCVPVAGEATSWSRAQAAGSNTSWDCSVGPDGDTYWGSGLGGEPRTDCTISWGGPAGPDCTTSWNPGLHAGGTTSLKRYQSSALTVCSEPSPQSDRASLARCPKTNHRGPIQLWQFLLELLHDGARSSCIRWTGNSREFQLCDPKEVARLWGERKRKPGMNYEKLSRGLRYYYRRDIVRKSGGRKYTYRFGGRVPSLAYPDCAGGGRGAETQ
How it was run: as §1

[9] = target: T8, ELF3 (Homo sapiens, UniProt P78545 1-371)
T8 sequence: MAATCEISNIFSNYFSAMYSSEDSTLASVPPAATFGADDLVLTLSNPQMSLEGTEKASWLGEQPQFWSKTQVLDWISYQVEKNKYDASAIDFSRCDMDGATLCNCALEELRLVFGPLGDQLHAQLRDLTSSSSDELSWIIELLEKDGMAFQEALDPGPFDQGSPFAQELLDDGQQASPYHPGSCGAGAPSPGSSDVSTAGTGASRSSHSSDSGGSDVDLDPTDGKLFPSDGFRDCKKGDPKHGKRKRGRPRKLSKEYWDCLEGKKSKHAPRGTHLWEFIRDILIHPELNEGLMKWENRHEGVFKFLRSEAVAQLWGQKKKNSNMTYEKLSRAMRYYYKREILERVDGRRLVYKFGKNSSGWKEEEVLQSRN
How it was run: as §1

[10] = target: ETV1 (Homo sapiens, UniProt P50549 1-477)
Chain of ETV1 (P50549 whole entry): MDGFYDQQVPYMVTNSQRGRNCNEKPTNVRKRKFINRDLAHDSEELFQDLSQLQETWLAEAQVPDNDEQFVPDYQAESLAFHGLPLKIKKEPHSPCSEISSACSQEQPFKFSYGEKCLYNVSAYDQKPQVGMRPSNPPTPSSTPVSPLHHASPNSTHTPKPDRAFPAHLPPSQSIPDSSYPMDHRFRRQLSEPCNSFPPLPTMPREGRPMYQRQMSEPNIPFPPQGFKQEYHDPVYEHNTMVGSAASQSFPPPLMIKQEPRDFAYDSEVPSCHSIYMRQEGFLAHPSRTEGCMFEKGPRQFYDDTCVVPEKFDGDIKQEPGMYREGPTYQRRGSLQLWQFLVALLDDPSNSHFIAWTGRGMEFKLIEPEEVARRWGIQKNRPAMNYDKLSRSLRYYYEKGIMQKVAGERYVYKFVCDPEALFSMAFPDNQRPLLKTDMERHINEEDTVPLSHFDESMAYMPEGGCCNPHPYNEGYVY
How it was run: as §1

[11] = target: T9, ERF (Homo sapiens, UniProt P50548 1-548)
T9 sequence: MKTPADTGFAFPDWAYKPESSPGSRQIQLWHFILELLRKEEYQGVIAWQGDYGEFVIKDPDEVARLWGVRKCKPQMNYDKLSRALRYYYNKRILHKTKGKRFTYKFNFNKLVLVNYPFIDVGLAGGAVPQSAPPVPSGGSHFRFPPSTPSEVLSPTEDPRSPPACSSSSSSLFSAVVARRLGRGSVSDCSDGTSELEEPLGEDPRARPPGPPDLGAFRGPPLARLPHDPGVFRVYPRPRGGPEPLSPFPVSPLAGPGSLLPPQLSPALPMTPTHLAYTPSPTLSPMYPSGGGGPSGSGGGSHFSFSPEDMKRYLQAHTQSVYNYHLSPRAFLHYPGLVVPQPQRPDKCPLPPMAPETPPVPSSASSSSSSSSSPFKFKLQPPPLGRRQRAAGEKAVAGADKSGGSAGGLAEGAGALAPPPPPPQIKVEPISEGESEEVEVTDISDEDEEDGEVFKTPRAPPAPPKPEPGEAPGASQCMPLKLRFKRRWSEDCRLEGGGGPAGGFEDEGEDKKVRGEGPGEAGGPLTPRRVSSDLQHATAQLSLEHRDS
How it was run: as §1

AGCCAC
binding signal [1]: 1.04 fold enrichment (6-mer frequency, TF over GST control)
binding signal [2]: 1.01 fold enrichment (6-mer frequency, TF over GST control)
binding signal [3]: 1.05 fold enrichment (6-mer frequency, TF over GST control)
binding signal [4]: 1.03 fold enrichment (6-mer frequency, TF over GST control)
binding signal [5]: 1.11 fold enrichment (6-mer frequency, TF over GST control)
binding signal [6]: 1.03 fold enrichment (6-mer frequency, TF over GST control)
binding signal [7]: 1.03 fold enrichment (6-mer frequency, TF over GST control)
binding signal [8]: 1.07 fold enrichment (6-mer frequency, TF over GST control)
binding signal [9]: 1.06 fold enrichment (6-mer frequency, TF over GST control)
binding signal [10]: 1.04 fold enrichment (6-mer frequency, TF over GST control)
binding signal [11]: 1.01 fold enrichment (6-mer frequency, TF over GST control)
